Data published in PubChem BioAssay (NCATS).
Where “and” joins values, the source holds several entries; their conditions need not be identical. Equal values may be shown once. Records with an inconclusive call do not appear. More than one record can exist for a structure, and the calls need not agree. Values without a mark were called inactive. Calls follow the shape of the dose curve; as a rule, active = well fitted inhibition curve with a large enough effect; inconclusive = small, poorly fitted or top-dose-only effect; inactive = flat fitted curve, though single readings scatter. Where a SMILES comes first, the peptide text is derived from it. Bridges are numbered along the chain shown (N, C = ends). [ ]: non-standard residue; d: D form. The star is where a group is joined. X2 = CC[C@H](C)CCCCC(=O)*; Dab = NCC[C@H](N)C(=O)O

Assay: Drug repurposing screens with cells derived from glioblastoma tumor samples (AID 1345199); also: nearly all actives have a fitted effect of over 40% in size
Conditions: GBM patient neurospheres viability, ATP luminescence, 48 h; at 45.9 µM (top of the series); tumour line D
How it was run: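 Four patient lines of CD133+ GBM neurospheres were screened at several concentrations; hits were retested in those lines plus three slower-growing GBM lines, using 48-hour treatment and ATP-based viability.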
% is scaled to controls: 0 for no effect and ±100 for the full control effect.

Row | SMILES | activity, negative = cell killing
1 | CCCCCCCCCCCCCCCC(=O)OC/C=C(C)/C=C/C=C(C)/C=C/C1=C(C)CCCC1(C)C | 9.03%
2 | CCN(CC)CCOC(=O)c1ccc(N)cc1Cl | -17.2%
3 | O=S(O)CO | -2.6%
4 | COCC1=C(C(=O)OC(C)OC(=O)OC(C)C)N2C(=O)[C@@H](NC(=O)/C(=N\OC)c3csc(N)n3)[C@H]2SC1 (stereo partly specified) | 14.5% and -3.43%
5 | CCOC(=O)Cc1cccc(-c2cc(CCCCCCc3ccc(O[C@H]4O[C@H](COC(C)=O)[C@@H](OC(C)=O)[C@H](OC(C)=O)[C@@H]4OC(C)=O)c(-c4cccc(CC(=O)OCC)c4)c3)ccc2O[C@H]2O[C@H](COC(C)=O)[C@@H](OC(C)=O)[C@H](OC(C)=O)[C@@H]2OC(C)=O)c1 | -4.61%
6 | Nc1ncnc(Nc2ccc(Cl)cc2)n1 | -28%
7 | CCCN(CC)C(CC)C(=O)Nc1c(C)cccc1C (stereo unspecified) | -11.8%
8 | C/C(=C(\CCOC(=O)c1ccccc1)SS/C(CCOC(=O)c1ccccc1)=C(/C)N(C=O)Cc1cnc(C)nc1N)N(C=O)Cc1cnc(C)nc1N | -28%
9 | O=C(Cn1cnnn1)N[C@@H]1C(=O)N2C(C(=O)O)=C(CSc3nncs3)CS[C@H]12 | -5.02% and -0.39%
10 | C=C1CC2C3CCC4=CC(=O)C=C[C@]4(C)[C@@]3(F)[C@@H](O)C[C@]2(C)[C@@]1(O)C(=O)COC(C)=O (stereo partly specified) | 11.1%
11 | O=C1O[C@H]2[C@H](O)[C@@H]1OC(O)[C@H]2O (stereo partly specified) | -9.05%
12 | CCCCCCCCCCCCCCCCCC(=O)[O][Al] | -6.36%
13 | CCC(=O)O | -5.65%
14 | COc1cc2c(c(OC)c1OC)-c1c(cc3c(c1OC)OCO3)C[C@@H](C)[C@](C)(O)C2 | -7.05% and -25.9%
15 | CC(=O)[C@@]1(O)CC[C@H]2[C@@H]3C=C(Cl)C4=CC(=O)CC[C@]4(C)[C@H]3CC[C@@]21C | -22.6%
16 | C[C@H]1C[C@@H]2[C@H]([C@@H](O)C[C@@]3(C)[C@H]2CC[C@]3(O)C(=O)COC(=O)CCC(=O)O)[C@@]2(C)C=CC(=O)C=C12 | -23.4%

Row | SMILES | activity, negative = cell killing
17 | CCC(=O)Oc1ccc2c(c1)CC[C@@H]1[C@@H]2CC[C@]2(C)[C@@H](OC(=O)CC)CC[C@@H]12 | -16.9%
18 | CC(=O)OCC(=O)[C@@]1(O)[C@H](C)C[C@H]2[C@@H]3C[C@H](F)C4=CC(=O)C=C[C@]4(C)[C@H]3[C@@H](O)C[C@@]21C | 2.28%
19 | CCCCC(=O)O | 6.9% and -1.28%
20 | CN=C(NC)NCc1ccccc1 | 7.26%
21 | Cc1cc(Nc2ccccc2C(=O)O)ccc1Cl | -31.8%
22 | C/C=C(/CC[C@@H](C)[C@H]1CC[C@H]2C3=CC[C@H]4[C@H](C)[C@@H](O)CC[C@]4(C)[C@H]3CC[C@]12C)C(C)C | -7.38%
23 | CS(=O)(=O)Nc1cc2occ(NC=O)c(=O)c2cc1Oc1ccccc1 | -12.9%
24 | OCC(O)COc1ccc(Cl)cc1 (stereo unspecified) | -2.58%
25 | O=C1O[C@@H]2[C@@H](O)[C@H](O)O[C@@H]2[C@H]1O | -1.84%
26 | CC(C)(S)C(=O)N[C@@H](CS)C(=O)O | -24.6% and -16.1%
27 | CC(=O)O[C@H]1C[C@@H]2CC[C@@H]3[C@H](CC[C@@]4(C)[C@H]3C[C@H](N3CC[N+](C)(C)CC3)[C@@H]4OC(C)=O)[C@@]2(C)C[C@@H]1N1CC[N+](C)(C)CC1 | 1.51%
28 | O=C[C@H](O)[C@@H](O)[C@H](O)[C@H](O)CO | -7.76%
29 | NCCC[C@H](N)C(=O)O | -10.6%
30 | NCCCC[C@H](NC(=O)[C@@H]1CCCN1C(=O)[C@@H]1CSSC[C@H](N)C(=O)N[C@@H](Cc2ccccc2)C(=O)N[C@@H](Cc2ccccc2)C(=O)N[C@@H](CCC(N)=O)C(=O)N[C@@H](CC(N)=O)C(=O)N1)C(=O)NCC(N)=O | -4.17%
31 | CC[C@H](C)CCCCC(=O)N[C@@H](CCN)C(=O)N[C@H](C(=O)N[C@@H](CCN)C(=O)N[C@H]1CCNC(=O)[C@H]([C@@H](C)O)NC(=O)[C@H](CCN)NC(=O)[C@H](CCN)NC(=O)[C@H](CC(C)C)NC(=O)[C@@H](CC(C)C)NC(=O)[C@H](CCN)NC1=O)[C@@H](C)O (X2-[Dab]T[Dab][Dab][Dab][dL]L[Dab][Dab]T; lactam 4-C) | 12.6%
